# Results taken from the supplement of paper PMC10037445.
# Over roughly 2,900 compounds, “NF-kB SEAP reporter activity, fold change vs agonist alone” has its median near 0.99; the highest 2% begin near 2.6. This is one part of a sample in which the highest values are shown more often than they occur.
# Columns and labels:
# [1] = system: RAW-Dual; test: NF-kB SEAP reporter activity, fold change vs agonist alone; higher = enhanced NF-kB activity; conditions: library stock concentration (final ~1000-fold dilution): 10 mM
# Outline: (§1)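 RAW-Dual macrophages (50,000 cells/well in DMEM, 384-well plates) received 50 nL of library stock by pin tool, then a PRR agonist 1 h later, and were kept at 37 °C, 5% CO2. After 20 hours, supernatant was read for IRF by QuantiLuc luminescence and for NF-κB by QuantiBlue absorbance at 620 nm. Reporter activity is fold change over agonist-alone wells. Cytotoxic wells had IncuCyte confluency below 70% of agonist controls in both mask sets.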
# [2] = system: RAW-Dual; test: NF-kB SEAP reporter activity, fold change vs agonist alone; cytotoxicity flag (confluency mask): not cytotoxic; higher = enhanced NF-kB activity
# Outline: as §1
# [3] = system: RAW-Dual; test: NF-kB SEAP reporter activity, fold change vs agonist alone; cytotoxicity flag (confluency mask): cytotoxic (confluency <70% of control); higher = enhanced NF-kB activity
# Outline: as §1
# [4] = cytotoxicity flag (confluency mask): not cytotoxic, agonist: Imiquimod (TLR7) […]
# [5] = cytotoxicity flag (confluency mask): not cytotoxic, agonist: MPLA (TLR4) […]
# [6] = agonist: ODN 1826 (TLR9) 0.5 ug/mL
# [7] = agonist: Pam2CSK4 (TLR2/6) 0.1 ug/mL
# [8] = agonist: Pam3CSK4 (TLR2/1) 0.1 ug/mL
structure (smiles),measurement,setting,value
CS(=O)(=O)N1CCN(Cc2cc3nc(-c4cccc5[nH]ncc45)nc(N4CCOCC4)c3s2)CC1,NF-kB SEAP reporter activity,[1]; [4],1.77
same,NF-kB SEAP reporter activity,[1]; [5],1.75
Fc1ccc2[nH]ccc2c1-c1nc(N2CCOCC2)c2sc(CN3CCN(CC4CC4)CC3)cc2n1,NF-kB SEAP reporter activity,[1]; [4],0.944
same,NF-kB SEAP reporter activity,[1]; [5],1.25
O=C(CCNC(=O)c1ccc(OC(F)(F)F)cc1)NC1CCCc2ccccc21 (stereo not given),NF-kB SEAP reporter activity,[1]; [4],1.66
same,NF-kB SEAP reporter activity,[1]; [5],1.13
Fc1ccc2[nH]ccc2c1-c1nc(N2CCOCC2)c2sc(CN3CCN(CC4CC4)CC3)cc2n1 (library stock concentration (final ~1000-fold dilution): 10 mM),NF-kB SEAP reporter activity,[2]; agonist: LPS (TLR4) 0.1 ug/mL,2.9
same,NF-kB SEAP reporter activity,[2]; [6],0.272
same,NF-kB SEAP reporter activity,[2]; [7],1.03
same,NF-kB SEAP reporter activity,[2]; [8],0.935
CCOC(=O)NC1CCC2C(C1)CC1C(=O)OC(C)C1C2/C=C/c1ccc(-c2cccc(F)c2)cn1 (stereo not given) (library stock concentration (final ~1000-fold dilution): 10 mM),NF-kB SEAP reporter activity,[2]; agonist: LPS (TLR4) 0.1 ug/mL,0.824
same,NF-kB SEAP reporter activity,[2]; [6],0.243
same,NF-kB SEAP reporter activity,[2]; [7],0.212
same,NF-kB SEAP reporter activity,[2]; [8],0.158
COc1cc2c(cc1OC)CC(=O)N(CCCN(C)CC1Cc3cc(OC)c(OC)cc31)CC2.Cl (stereo not given) (library stock concentration (final ~1000-fold dilution): 10 mM),NF-kB SEAP reporter activity,[2]; agonist: LPS (TLR4) 0.1 ug/mL,1.3
same,NF-kB SEAP reporter activity,[2]; [6],0.895
same,NF-kB SEAP reporter activity,[2]; [7],0.867
same,NF-kB SEAP reporter activity,[2]; [8],1.1
O=C(CCNC(=O)c1ccc(OC(F)(F)F)cc1)NC1CCCc2ccccc21 (stereo not given) (library stock concentration (final ~1000-fold dilution): 10 mM),NF-kB SEAP reporter activity,[2]; agonist: LPS (TLR4) 0.1 ug/mL,0.767
same,NF-kB SEAP reporter activity,[2]; [6],1.33
same,NF-kB SEAP reporter activity,[2]; [7],0.519
same,NF-kB SEAP reporter activity,[2]; [8],0.68
CS(=O)(=O)N1CCN(Cc2cc3nc(-c4cccc5[nH]ncc45)nc(N4CCOCC4)c3s2)CC1 (library stock concentration (final ~1000-fold dilution): 10 mM),NF-kB SEAP reporter activity,[2]; agonist: LPS (TLR4) 0.1 ug/mL,1.87
same,NF-kB SEAP reporter activity,[2]; [6],0.247
same,NF-kB SEAP reporter activity,[2]; [7],1.02
same,NF-kB SEAP reporter activity,[2]; [8],0.72
COc1cc2c(cc1OC)CC(=O)N(CCCN(C)CC1Cc3cc(OC)c(OC)cc31)CC2.Cl (stereo not given),NF-kB SEAP reporter activity,[1]; [4],0.885
same,NF-kB SEAP reporter activity,[1]; [5],0.951
CCOC(=O)NC1CCC2C(C1)CC1C(=O)OC(C)C1C2/C=C/c1ccc(-c2cccc(F)c2)cn1 (stereo not given),NF-kB SEAP reporter activity,[1]; [4],0.145
same,NF-kB SEAP reporter activity,[1]; [5],0.289
NC(=O)N1CCC(CC(=O)N2CCC(C3c4ncc(Br)cc4CCc4cc(Cl)cc(Br)c43)CC2)CC1 (stereo not given) (library stock concentration (final ~1000-fold dilution): 10 mM),NF-kB SEAP reporter activity,[3]; agonist: LPS (TLR4) 0.1 ug/mL,0.422
same,NF-kB SEAP reporter activity,[3]; [6],0.347
same,NF-kB SEAP reporter activity,[3]; [7],0.171
same,NF-kB SEAP reporter activity,[3]; [8],0.223
NC(=O)N1CCC(CC(=O)N2CCC(C3c4ncc(Br)cc4CCc4cc(Cl)cc(Br)c43)CC2)CC1 (stereo not given),NF-kB SEAP reporter activity,"[1]; cytotoxicity flag (confluency mask): cytotoxic (confluency <70% of control), agonist: Imiquimod (TLR7) […]",0.614
same,NF-kB SEAP reporter activity,"[1]; cytotoxicity flag (confluency mask): cytotoxic (confluency <70% of control), agonist: MPLA (TLR4) […]",0.603
CC(=O)Nc1ccc(C(=O)Nc2ccccc2N)cc1,NF-kB SEAP reporter activity,[1]; [4],2.21
same,NF-kB SEAP reporter activity,[1]; [5],1.74
Nc1ccccc1NC(=O)c1cnccn1 (library stock concentration (final ~1000-fold dilution): 10 mM),NF-kB SEAP reporter activity,[2]; agonist: LPS (TLR4) 0.1 ug/mL,1.4
same,NF-kB SEAP reporter activity,[2]; [6],1.16
same,NF-kB SEAP reporter activity,[2]; [7],0.443
same,NF-kB SEAP reporter activity,[2]; [8],0.532
CC(=O)Nc1ccc(C(=O)Nc2ccccc2N)cc1 (library stock concentration (final ~1000-fold dilution): 10 mM),NF-kB SEAP reporter activity,[2]; agonist: LPS (TLR4) 0.1 ug/mL,2.28
same,NF-kB SEAP reporter activity,[2]; [6],2.86
same,NF-kB SEAP reporter activity,[2]; [7],0.724
same,NF-kB SEAP reporter activity,[2]; [8],0.832
O=C(Nc1ccc(O)cc1)c1ccccc1O,NF-kB SEAP reporter activity,[1]; [4],1.68
same,NF-kB SEAP reporter activity,[1]; [5],1.24
Nc1ccccc1NC(=O)c1cnccn1,NF-kB SEAP reporter activity,[1]; [4],0.997
same,NF-kB SEAP reporter activity,[1]; [5],1.12
O=C(Nc1ccc(O)cc1)c1ccccc1O (library stock concentration (final ~1000-fold dilution): 10 mM),NF-kB SEAP reporter activity,[2]; agonist: LPS (TLR4) 0.1 ug/mL,1.17
same,NF-kB SEAP reporter activity,[2]; [6],1.93
same,NF-kB SEAP reporter activity,[2]; [7],0.921
same,NF-kB SEAP reporter activity,[2]; [8],1.04
CO/N=C(\C(=O)NC1C(=O)N2C(C(=O)O)=C(CSc3nnnn3C)CSC12)c1csc(N)n1.CO/N=C(\C(=O)NC1C(=O)N2C(C(=O)O)=C(CSc3nnnn3C)CSC12)c1csc(N)n1.Cl (stereo not given) (library stock concentration (final ~1000-fold dilution): 10 mM),NF-kB SEAP reporter activity,[2]; agonist: LPS (TLR4) 0.1 ug/mL,0.999
same,NF-kB SEAP reporter activity,[2]; [6],0.966
same,NF-kB SEAP reporter activity,[2]; [7],1.14
same,NF-kB SEAP reporter activity,[2]; [8],0.939
CO/N=C(\C(=O)NC1C(=O)N2C(C(=O)O)=C(CSc3nnnn3C)CSC12)c1csc(N)n1.CO/N=C(\C(=O)NC1C(=O)N2C(C(=O)O)=C(CSc3nnnn3C)CSC12)c1csc(N)n1.Cl (stereo not given),NF-kB SEAP reporter activity,[1]; [5],1.06
Cl.Cl.N/C(=N\OCC(O)CN1CCCCC1)c1cccnc1 (stereo not given) (library stock concentration (final ~1000-fold dilution): 10 mM),NF-kB SEAP reporter activity,[2]; agonist: LPS (TLR4) 0.1 ug/mL,1.1
same,NF-kB SEAP reporter activity,[2]; [6],0.949
same,NF-kB SEAP reporter activity,[2]; [7],1.15
same,NF-kB SEAP reporter activity,[2]; [8],1.09
Cl.Cl.N/C(=N\OCC(O)CN1CCCCC1)c1cccnc1 (stereo not given),NF-kB SEAP reporter activity,[1]; [4],0.94
same,NF-kB SEAP reporter activity,[1]; [5],1.08
NC(CSC(c1ccccc1)(c1ccccc1)c1ccccc1)C(=O)O (stereo not given) (library stock concentration (final ~1000-fold dilution): 10 mM),NF-kB SEAP reporter activity,[2]; agonist: LPS (TLR4) 0.1 ug/mL,0.775
same,NF-kB SEAP reporter activity,[2]; [6],0.732
same,NF-kB SEAP reporter activity,[2]; [7],0.699
same,NF-kB SEAP reporter activity,[2]; [8],0.656
NC(CSC(c1ccccc1)(c1ccccc1)c1ccccc1)C(=O)O (stereo not given),NF-kB SEAP reporter activity,[1]; [4],0.946
same,NF-kB SEAP reporter activity,[1]; [5],0.976
CC(C)c1nc(N(C)S(C)(=O)=O)nc(-c2ccc(F)cc2)c1/C=C/C(O)CC(O)CC(=O)O (stereo not given) (library stock concentration (final ~1000-fold dilution): 10 mM),NF-kB SEAP reporter activity,[2]; agonist: LPS (TLR4) 0.1 ug/mL,0.973
same,NF-kB SEAP reporter activity,[2]; [6],1.18
same,NF-kB SEAP reporter activity,[2]; [7],1.21
same,NF-kB SEAP reporter activity,[2]; [8],1.1
